Test results from PubChem BioAssay (EPA / NIEHS).
Activity calls are given as the source filed them. The calls were made as follows: active = hit-call score of the fitted dose curve at least 0.9, where 1 is the maximum; inactive = score below 0.9.

How the values were obtained:
[1] = ATG_GRE_CIS: Attagene CIS-FACTORIAL HepG2 Assay for human Glucocorticoid Response Elements (GRE) (AID 2282947); settings: HepG2 GRE cis-reporter, Attagene multiplex mRNA; actives raise or lower the signal
Outline: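 Multiplexed cis-reporter mRNA induction, HepG2, 24 h post-dose. RT-PCR, FAM-labelled, HpaI-digested amplicons by CE. Bidirectional fit vs DMSO.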

[2] = ATG_ISRE_CIS: Attagene CIS-FACTORIAL HepG2 Assay for human Interferon Regulatory Factor 1 (IRF1) binding to an Interferon-Stimulated Response Element (ISRE) (AID 2282948); settings: HepG2 ISRE cis-reporter (Attagene), mRNA transcription readout; actives raise or lower the signal
Outline: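 Read-out: fluorescent RT-PCR products resolved by capillary electrophoresis, reporting endogenous transcription factor activity via ISRE-driven reporter mRNA in transfected HepG2 cells dosed for 24 h; gain or loss fitted relative to DMSO.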

[3] = ATG_M_32_CIS: Attagene CIS-FACTORIAL HepG2 Assay for M32 Transcription Factor (Internal Marker) (AID 2282949); settings: HepG2 Attagene cis-factorial M32 reporter, mRNA; actives raise or lower the signal;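 also: background control marker of the multiplexed CIS panel rather than a real target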
Outline: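 Transient MRTU transfection of HepG2; 24 h compound treatment; TriZol RNA, oligo(dT) RT, reporter PCR, 6-FAM primer extension, HpaI cut, CE. Gain/loss of signal vs DMSO.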

[4] = ATG_M_06_CIS: Attagene CIS-FACTORIAL HepG2 Assay for M06 Transcription Factor (Internal Marker) (AID 2282950); settings: HepG2 Attagene CIS-FACTORIAL M06 internal marker reporter; actives raise or lower the signal
Outline: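 One of many multiplexed endpoints: HepG2 reporter mRNA after 24 h dosing, detected by RT-PCR and capillary electrophoresis fluorescence; gain or loss of signal analysed against DMSO.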

[5] = target: Heat shock factor protein 1 (Homo sapiens) (UniProt Q00613); assay: ATG_HSE_CIS: Attagene CIS-FACTORIAL HepG2 Assay for human Heat Shock Transcription Factor 1 (HSE) (AID 2282953); settings: HepG2 HSE cis-reporter, Attagene RNA transcription; actives raise or lower the signal
Outline: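 Using HepG2 with transfected cis-driven reporter constructs, compound effects on endogenous factor activity are scored as reporter mRNA change at 24 h. Detection: RT-PCR, HpaI digestion, capillary electrophoresis; bidirectional fitting to DMSO.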

[6] = ATG_MRE_CIS: Attagene CIS-FACTORIAL HepG2 Assay for human Metal Responsive Element (MRE) (AID 2282954); settings: HepG2 MRE cis-reporter transcription, Attagene multiplex; actives raise or lower the signal
Outline: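 Multiplexed cis-reporter assay in human HepG2 liver cells, 24 h incubation with test chemical. Reporter transcripts measured by RT-PCR and capillary electrophoresis; values from bidirectional curve fitting versus DMSO.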

[7] = ATG_PBREM_CIS: Attagene CIS-FACTORIAL HepG2 Assay for human Phenobarbital-responsive Enhancer Module (PBREM) (AID 2282955); settings: HepG2 PBREM cis-reporter, Attagene multiplexed transcription; actives raise or lower the signal
Outline: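 HepG2 cells transiently transfected with multiple cis-regulated reporter transcription units; endogenous factor activity at the PBREM element measured as reporter mRNA 24 h after dosing, via RT-PCR and capillary electrophoresis of fluorescent fragments; bidirectional fitting versus DMSO.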

[8] = target: Paired box protein Pax-6 (Homo sapiens) (UniProt P26367); assay: ATG_Pax6_CIS: Attagene CIS-FACTORIAL HepG2 Assay for human Paired Box 6 (PAX6) (AID 2282956); settings: HepG2 CIS-FACTORIAL PAX6 reporter transcription, RNA readout; actives raise or lower the signal
Outline: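 Readout: reporter transcript fluorescence after RT-PCR and capillary electrophoresis. Cells: HepG2, transiently transfected with cis-regulated MRTUs. Exposure 24 h. Gain or loss of signal fitted bidirectionally relative to DMSO.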

[9] = ATG_PXRE_CIS: Attagene CIS-FACTORIAL HepG2 Assay for human Pregnane X Receptor Element (PXRE) (AID 2282957); settings: HepG2 Attagene CIS-FACTORIAL PXRE reporter, mRNA; actives raise or lower the signal
Outline: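 Endogenous transcription factor activity in HepG2 was gauged through induction of reporter mRNA driven by a cis-regulating promoter element, sampled 24 h post-treatment. Activity was fitted in both directions against DMSO negative control.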

[10] = ATG_RORE_CIS: Attagene CIS-FACTORIAL HepG2 Assay for human RAR-related Orphan Receptor Element (RORE) (AID 2282959); settings: HepG2 Attagene cis-factorial RORE reporter, mRNA; actives raise or lower the signal
Outline: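 HepG2 cells transiently transfected with multiple cis-element reporter transcription units, exposed to chemical for 24 h. Reporter mRNA quantified by RT-PCR, 6-FAM primer-extension labeling, HpaI digestion and capillary electrophoresis; bidirectional fit versus DMSO baseline.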

[11] = target: Transcription factor Sp1 (Homo sapiens) (UniProt P08047); assay: ATG_Sp1_CIS: Attagene CIS-FACTORIAL HepG2 Assay for human Specificity Protein 1 (Sp1) (AID 2282961); settings: HepG2 Sp1 cis-reporter transcription, actives raise or lower the signal
Outline: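 HepG2 cells transiently transfected with multiple reporter transcription units driven by cis-regulatory elements; Sp1-responsive reporter mRNA measured 24 h after dosing by RT-PCR and capillary electrophoresis fluorescence, fitted bidirectionally against DMSO baseline.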

[12] = ATG_SREBP_CIS: Attagene CIS-FACTORIAL HepG2 Assay for human Sterol Regulatory Element Binding (SREBP) (AID 2282962); settings: HepG2 Attagene cis-factorial SREBP reporter, mRNA; actives raise or lower the signal
Outline: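 Readout: fluorescent reporter-transcript peaks resolved by capillary electrophoresis after RT-PCR. Cells were human HepG2 carrying transfected cis-promoter reporter constructs, dosed for 24 h. Gain or loss of signal was fitted against DMSO controls.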

[13] = target: Signal transducer and activator of transcription 3 (Homo sapiens) (UniProt P40763); assay: ATG_STAT3_CIS: Attagene CIS-FACTORIAL HepG2 Assay for human Signal Transducer and Activator of Transcription 3 (STAT3) (AID 2282963); settings: HepG2, Attagene cis-factorial STAT3 reporter transcription; actives raise or lower the signal
Outline: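 Cis-factorial format: endogenous transcription factors in HepG2 drive transfected reporter units. After 24 h treatment, reporter RNA was reverse-transcribed, amplified, FAM-labelled and HpaI-digested before CE analysis; activity scored in both directions against DMSO.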

[14] = ATG_TA_CIS: Attagene CIS-FACTORIAL HepG2 Assay for human TA Basal Promoter (AID 2282964); settings: HepG2 Attagene CIS-factorial TA basal promoter reporter; actives raise or lower the signal
Outline: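 Transient MRTU transfection of HepG2 preceded 24 h compound exposure. Reporter mRNA levels were then read by RT-PCR with capillary electrophoresis, and this background-control endpoint was fitted bidirectionally to DMSO.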

[15] = ATG_TCF_b_cat_CIS: Attagene CIS-FACTORIAL HepG2 Assay for human T-Cell-Factor with beta-catenin (TCF/b-cat) (AID 2282965); settings: HepG2 TCF/beta-catenin cis-reporter transcription, actives raise or lower the signal
Outline: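 Measured: reporter mRNA in HepG2 transiently transfected with cis-promoter reporter units, 24 h after chemical addition. Fitting was bidirectional, DMSO as negative control.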

[16] = ATG_TAL_CIS: Attagene CIS-FACTORIAL HepG2 Assay for human TAL Basal Promoter (AID 2282966); settings: HepG2 Attagene cis-factorial TAL promoter reporter; actives raise or lower the signal;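 also: background control endpoint measuring basal TAL promoter reporter mRNA not a specific factor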
Outline: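 Endogenous transcription-factor activity is sensed in HepG2 cells through transfected cis-promoter reporter constructs. After 24 h dosing, reporter transcripts are quantified by RT-PCR and capillary electrophoresis. Gain or loss of signal is fitted relative to DMSO.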

[17] = target: Hepatocyte nuclear factor 6 (Homo sapiens) (UniProt Q9UBC0); assay: ATG_HNF6_CIS: Attagene CIS-FACTORIAL HepG2 Assay for human Hepatocyte Nuclear Factor 6 (HNF6) (AID 2282952); settings: HepG2 Attagene cis-factorial HNF6 reporter transcription; actives raise or lower the signal
Outline: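 Endogenous transcription factor activity in human HepG2 liver cells was captured through cis-regulated reporter constructs. After 24 h treatment, reporter mRNA was measured by RT-PCR with capillary electrophoresis, and activity was fitted in both directions relative to DMSO.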

[18] = ATG_PPRE_CIS: Attagene CIS-FACTORIAL HepG2 Assay for human Peroxisome Proliferator-activated Response Element (PPRE) (AID 2282958); settings: HepG2 PPRE cis-element reporter, Attagene transcription factor profiling; actives raise or lower the signal
Outline: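 HepG2 cells transiently transfected with multiplexed cis-element reporter units measure endogenous transcription factor activity. After 24 h compound exposure, reporter mRNA is quantified by RT-PCR, 6-FAM labeling, HpaI digestion and capillary electrophoresis; bidirectional fits are made against DMSO baseline.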

[19] = ATG_Sox_CIS: Attagene CIS-FACTORIAL HepG2 Assay for human SRY-box transcription factor (SOX) (AID 2282960); settings: HepG2 Attagene cis-factorial SOX reporter, mRNA; actives raise or lower the signal
Outline: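 HepG2 cells transiently transfected with cis-element-driven multiple reporter transcription units, dosed 24 h; reporter mRNA measured by RT-PCR, FAM labelling, HpaI digestion and capillary electrophoresis. Bidirectional fit versus DMSO baseline.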

Measured: AC50

Sequence of Heat shock factor protein 1 (Homo sapiens) (Q00613 whole entry, looked up): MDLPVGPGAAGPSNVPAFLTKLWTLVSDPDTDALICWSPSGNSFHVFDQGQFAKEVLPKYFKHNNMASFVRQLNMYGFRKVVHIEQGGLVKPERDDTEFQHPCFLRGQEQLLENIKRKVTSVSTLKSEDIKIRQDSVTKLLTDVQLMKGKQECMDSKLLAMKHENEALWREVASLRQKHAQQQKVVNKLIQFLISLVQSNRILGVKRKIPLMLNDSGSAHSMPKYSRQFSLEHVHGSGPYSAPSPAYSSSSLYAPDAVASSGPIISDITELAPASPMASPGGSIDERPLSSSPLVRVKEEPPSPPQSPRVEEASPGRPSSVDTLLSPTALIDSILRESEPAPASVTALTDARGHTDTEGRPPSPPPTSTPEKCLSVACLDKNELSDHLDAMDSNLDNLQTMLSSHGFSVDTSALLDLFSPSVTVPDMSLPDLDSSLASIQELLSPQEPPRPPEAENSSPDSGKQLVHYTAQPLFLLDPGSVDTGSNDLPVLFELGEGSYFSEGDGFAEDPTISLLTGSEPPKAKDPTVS
Sequence of Hepatocyte nuclear factor 6 (Homo sapiens) (Q9UBC0 whole entry, looked up): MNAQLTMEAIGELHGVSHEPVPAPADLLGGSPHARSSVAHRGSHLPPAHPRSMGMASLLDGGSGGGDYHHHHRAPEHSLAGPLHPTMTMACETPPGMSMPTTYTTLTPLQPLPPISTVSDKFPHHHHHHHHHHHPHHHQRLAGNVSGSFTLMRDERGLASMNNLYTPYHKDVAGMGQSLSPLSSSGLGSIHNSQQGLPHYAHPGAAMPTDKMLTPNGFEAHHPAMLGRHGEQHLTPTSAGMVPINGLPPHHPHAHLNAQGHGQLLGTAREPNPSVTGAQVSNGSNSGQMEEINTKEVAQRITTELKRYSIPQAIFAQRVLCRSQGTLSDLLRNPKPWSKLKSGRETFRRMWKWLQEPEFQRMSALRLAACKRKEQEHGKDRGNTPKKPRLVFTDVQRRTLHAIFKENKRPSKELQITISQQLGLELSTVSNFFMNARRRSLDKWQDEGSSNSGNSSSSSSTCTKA
Sequence of Transcription factor Sp1 (Homo sapiens) (P08047 whole entry, looked up): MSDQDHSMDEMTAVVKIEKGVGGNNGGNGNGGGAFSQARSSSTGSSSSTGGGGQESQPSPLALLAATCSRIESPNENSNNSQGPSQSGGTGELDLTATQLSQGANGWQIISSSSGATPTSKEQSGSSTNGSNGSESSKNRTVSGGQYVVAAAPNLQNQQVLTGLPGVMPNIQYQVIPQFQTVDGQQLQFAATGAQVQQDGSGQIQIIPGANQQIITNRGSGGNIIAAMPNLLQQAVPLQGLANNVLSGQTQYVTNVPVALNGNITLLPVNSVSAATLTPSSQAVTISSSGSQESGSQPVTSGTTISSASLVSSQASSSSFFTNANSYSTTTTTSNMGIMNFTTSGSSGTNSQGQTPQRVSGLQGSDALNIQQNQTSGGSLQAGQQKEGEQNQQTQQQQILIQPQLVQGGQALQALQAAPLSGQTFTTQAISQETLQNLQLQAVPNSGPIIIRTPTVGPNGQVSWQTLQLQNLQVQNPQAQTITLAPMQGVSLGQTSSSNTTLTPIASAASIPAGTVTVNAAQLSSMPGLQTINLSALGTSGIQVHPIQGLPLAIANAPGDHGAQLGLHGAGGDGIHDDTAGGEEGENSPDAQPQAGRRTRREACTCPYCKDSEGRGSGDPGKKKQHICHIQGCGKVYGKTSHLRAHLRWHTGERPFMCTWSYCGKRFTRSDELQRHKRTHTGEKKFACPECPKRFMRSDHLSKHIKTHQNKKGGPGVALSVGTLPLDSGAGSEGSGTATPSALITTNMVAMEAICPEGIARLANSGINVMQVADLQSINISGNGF
Sequence of Paired box protein Pax-6 (Homo sapiens) (P26367 whole entry, looked up): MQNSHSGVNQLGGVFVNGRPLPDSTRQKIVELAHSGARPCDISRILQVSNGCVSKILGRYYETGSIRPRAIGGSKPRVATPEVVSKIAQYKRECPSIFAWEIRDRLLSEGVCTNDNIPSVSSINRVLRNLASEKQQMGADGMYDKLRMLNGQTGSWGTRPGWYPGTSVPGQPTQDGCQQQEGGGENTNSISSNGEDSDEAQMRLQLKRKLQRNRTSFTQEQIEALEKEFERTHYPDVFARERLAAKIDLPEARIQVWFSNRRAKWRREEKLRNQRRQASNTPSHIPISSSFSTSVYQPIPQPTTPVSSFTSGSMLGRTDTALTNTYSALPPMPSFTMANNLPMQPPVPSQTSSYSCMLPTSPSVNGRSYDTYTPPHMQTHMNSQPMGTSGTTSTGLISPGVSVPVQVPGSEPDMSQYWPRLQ
Sequence of Signal transducer and activator of transcription 3 (Homo sapiens) (P40763 whole entry, looked up): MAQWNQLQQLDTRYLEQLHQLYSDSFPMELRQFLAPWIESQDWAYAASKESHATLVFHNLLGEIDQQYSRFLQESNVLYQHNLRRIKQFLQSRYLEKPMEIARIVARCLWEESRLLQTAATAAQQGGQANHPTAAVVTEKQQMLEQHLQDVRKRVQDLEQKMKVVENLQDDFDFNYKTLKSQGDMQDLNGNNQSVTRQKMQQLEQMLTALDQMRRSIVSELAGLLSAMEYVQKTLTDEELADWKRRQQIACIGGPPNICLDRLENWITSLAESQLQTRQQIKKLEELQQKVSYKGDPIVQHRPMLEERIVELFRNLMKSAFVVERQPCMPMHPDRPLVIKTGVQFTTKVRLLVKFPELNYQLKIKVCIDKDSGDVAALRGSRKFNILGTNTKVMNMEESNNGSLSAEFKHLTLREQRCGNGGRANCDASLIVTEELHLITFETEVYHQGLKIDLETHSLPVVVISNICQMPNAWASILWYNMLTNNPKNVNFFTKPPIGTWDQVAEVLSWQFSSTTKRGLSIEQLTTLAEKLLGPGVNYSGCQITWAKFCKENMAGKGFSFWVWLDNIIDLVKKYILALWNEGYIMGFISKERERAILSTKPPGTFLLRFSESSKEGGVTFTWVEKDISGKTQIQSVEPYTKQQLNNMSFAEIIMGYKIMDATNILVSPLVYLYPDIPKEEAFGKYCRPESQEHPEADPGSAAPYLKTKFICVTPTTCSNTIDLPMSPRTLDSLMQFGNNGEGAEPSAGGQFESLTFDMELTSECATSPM

CCOCCO
not listed: [17] | [18] | [19]
inactive: all other assays above

CC1=CC(=O)CC(C)(C)C1
active: [9] 50 µM
not listed: [5] | [7] | [19]
inactive: all other assays above

CC(C)CC(C)(O)C#CC(C)(O)CC(C)C (centres undefined)
active: [9] 12.7 µM
not listed: [17] | [18] | [19]
inactive: all other assays above

Nc1nc2ncc(CNc3ccc(C(=O)N[C@@H](CCC(=O)O)C(=O)O)cc3)nc2c(=O)[nH]1
not listed: [19]
inactive: all other assays above

CC(O)CN(CCN(CC(C)O)CC(C)O)CC(C)O (centres undefined)
not listed: [19]
inactive: all other assays above

CCCCCCc1ccc(O)cc1O
active: [2] 55.7 µM | [6] 54.1 µM | [8] 51.1 µM | [10] 42 µM | [15] 47.8 µM
not listed: [18] | [19]
inactive: all other assays above

Cn1cnc([N+](=O)[O-])c1Sc1ncnc2nc[nH]c12
active: [2] 63.3 µM
not listed: [5]
inactive: all other assays above
